Many of the other results were omitted from the sample, so hits are more common in it than they were.
VDR inh = blocks the human vitamin D receptor | P11473 | VDR-SRC2-3 peptide fluorescence polarization, 2 h | Potency, µM, actives largely listed as inhibitors | actives 0.93% (n = 400,000)
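Two reagent solutions held at 4 deg C in the dark were dispensed, compounds pinned at 23 nl, and the mixture incubated 2 h at room temperature. Read-out: fluorescence polarization of VDR–SRC2-3 peptide binding.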
G9a block = G9a (human) methyltransferase inhibition; Potency, µM (highest dose often 102 µM), most hits filed as inhibitors; G9a H3K9 monomethylation, AlphaScreen, 2 h; actives 8.8% (n = 350,000); Q96KQ7; AID 504332; further: nearly all actives have a fitted effect of over 75% in size
Target sequence (Q96KQ7 913-1193 limits assumed): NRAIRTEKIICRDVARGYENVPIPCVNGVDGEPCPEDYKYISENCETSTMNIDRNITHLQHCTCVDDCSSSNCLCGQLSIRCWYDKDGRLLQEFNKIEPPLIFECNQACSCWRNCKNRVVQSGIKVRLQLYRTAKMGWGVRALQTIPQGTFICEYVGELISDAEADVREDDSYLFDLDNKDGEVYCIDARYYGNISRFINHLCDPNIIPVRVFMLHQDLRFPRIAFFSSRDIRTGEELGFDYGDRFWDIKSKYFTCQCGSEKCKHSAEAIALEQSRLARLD
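G9a (20 nM) preincubated 15 min RT with compounds, then 500 nM biotinylated H3K9 peptide and 20 uM SAM added; 2 h RT reaction. Monomethyl-H3K9 product detected by AlphaScreen with anti-H3K9me1 antibody, streptavidin donor and anti-rabbit IgG acceptor beads.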
Sfp inh = inhibitors of Bacillus subtilis Sfp phosphopantetheinyl transferase; Biochemical Sfp PPTase activity, qHTS; Potency, µM, usual class: inhibitors; actives 3.5% (n = 310,000); AID 1490;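 further: the enzyme is Sfp with the accession as filed and its product quenches rhodamine fluorescence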
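Fluorescence-quenching assay with 15 nM Sfp, 5 uM rhodamine-CoA and 12.5 uM BHQ-2-labelled ybbR peptide in pH 7.6 Hepes/MgCl2 buffer. Enzyme was pre-incubated with compound for 15 min at room temperature. Rate was taken from the 30-min fluorescence change (525/598 nm).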
GRP78 ERSR act = induces the endoplasmic reticulum stress response in human glioma cells | U87-MG GRP78 promoter luciferase reporter, 16 h | Potency, µM, actives largely listed as activators | actives 0.02% (n = 420,000) | AID 602332; further: series mostly up to about 76 µM; nearly all actives have a fitted effect of over 35% in size
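Stably transfected U87-MG human glioma cells carrying a GRP78-based luminescent sensor were seeded at 1000 cells/well, pin-dosed with compounds and incubated 16 h. Luciferase reagent was then added, and end-point luminescence was read after 10 min at room temperature.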
ALOX12 inh = blocks human arachidonate 12S-lipoxygenase; actives 1.1% (n = 580,000); Potency, µM (highest dose often 108 µM), actives largely listed as inhibitors; P18054; purified 12hLO, xylenol orange hydroperoxide absorbance; AID 1671190
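Hydroperoxide product was detected by ferrous iron/xylenol orange as the 573 to 405 nm absorbance ratio. Arachidonic acid at 40 uM (final) was turned over for 30 min at room temperature by 150 nM human 12hLO, pH 7.0 Hepes buffer, after 15 min compound preincubation.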
Hits are given with their value; n = inactive; u = inconclusive; x = no result given; [ ] = remark or other dose. The call rests on the fitted dose curve; in most records, active means well fitted curve in the direction sought with a large enough effect; inconclusive means small, poorly fitted or top-dose-only effect, or another doubt; inactive means no such curve, though single readings can be large; an effect the other way counts as inactive or inconclusive.

SMILES	VDR inh	G9a block	Sfp inh	GRP78 ERSR act	ALOX12 inh
CCn1ccc(C(=O)N2CCC3(CC2)c2[nH]c4ccc(OC)cc4c2CCN3C)n1	x	x	x	x	n
Cc1ccc(C(=O)Nc2ccccc2C(=O)NCc2ccco2)cc1S(=O)(=O)N1CCCCC1	n	16µM	n	n	n
COc1cccc(/C=C/C(=O)OCC(=O)Nc2cccc(S(=O)(=O)N3CCCCC3)c2)c1OC	n	70.8µM	n	n	n
CN(C)c1ccc(/C=C/c2ccc3ncccc3c2)cc1	x	x	x	n	x
CN1CCN(CC(=O)N2CCn3c4c(c5cc(C6CCCCC6)ccc53)CCCC42)CC1 (configuration not stated)	n	u	u	n	x
COc1cccc(C2CCCN2Cc2cc(=O)oc3cc(OC)ccc23)c1 (configuration not stated)	x	x	x	x	45µM
O=C(Cc1ccccc1)N/N=C/C=C/c1ccccc1[N+](=O)[O-]	n	n	n	n	u
C/C(=N/O)C1(C)N(O)C(C)(C)C(c2ccc(Cl)cc2)=[N+]1[O-] (configuration not stated)	x	x	x	x	n
CCOc1ccc(S(=O)(=O)Nc2ccccc2C(=O)NCc2ccco2)cc1	n	50µM	u	n	n
Fc1ccccc1N1CCN(C(c2ccncc2)c2nnnn2C2CCCC2)CC1 (configuration not stated)	n	31.6µM	n	n	n
CCOC(=O)c1c(C)[nH]c(C)c1S(=O)(=O)N1CCN(c2cccc(C)c2)C(C)C1 (configuration not stated)	n	79.4µM	n	n	n
CC(C)Cc1ccc(C(C)NC(=O)C2CCC2)cc1 (configuration not stated)	x	x	x	x	n
O=C(NCCN1C(=O)C2C3C=CC(C3)C2C1=O)NCc1ccccc1 (configuration not stated)	89µM	n	n	n	n
O=C(OCc1nc2scc(-c3ccccc3)c2c(=O)[nH]1)c1cccc([N+](=O)[O-])c1	n	40µM	u	n	n
COc1cc2c(=O)n(Cc3ccco3)c(=O)n(CC(=O)c3cccc(Br)c3)c2cc1OC	n	n[0.501 µM]	79.4µM	n	x
Cn1cccc1/C=N/NC(=O)c1cc(-c2cccs2)nc2ccccc12	n	32µM	u	n	n
CCCCn1nc(C(=O)Nc2cc(C(=O)O)ccc2C)c2ccccc2c1=O	x	x	x	x	n
C/C=C/c1ccc(OCCCNC(C)CC)c(OC)c1 (configuration not stated)	n	u	56µM	n	u
CC1=NN(c2cccc(C(=O)O)c2)C(=O)/C1=C\C=C\c1ccco1	u	7.9µM	n	n	n
Cc1nc(-c2ccc3c(c2)Cc2ccccc2-3)cs1	x	x	x	x	n
O=C(NCc1ccncc1)C(=O)C1C(=O)Nc2ccccc21 (configuration not stated)	n	n	n	n	n
Cc1ccc([N+](=O)[O-])cc1S(=O)(=O)Nc1cccc(-c2ccc(N3CCCC3)nn2)c1	n	14µM	x	n	n
O=C(O)c1ccc(N=Cc2c(O)ccc3ccccc23)cc1	n	1.1µM	n	n	n
COc1ccc(CN(C)CC(=O)Nc2ccc(Cl)cc2F)c(OC)c1	n	13µM	u	n	n
COc1cc(/C=C(\C#N)C(=O)c2ccccc2)ccc1OCc1ccccc1	x	x	x	x	n
SMILES	VDR inh	G9a block	Sfp inh	GRP78 ERSR act	ALOX12 inh
Nc1nc(-c2ccccc2)cn1N	n	n	n	n	n
CC(C)CNC(=O)CCc1ccc(C#N)cc1	x	x	x	x	n
COc1cc(S(=O)(=O)N2CCC(N3CCCCC3)CC2)ccc1-n1cnnn1	n	n	n	n	n
COc1ccc(/C=C/C(=O)c2ccc(O)cc2)cc1	n	n	n	n	n
O=C(O)c1cccc(N=NN2CCOCC2)c1	n	16µM	n	n	n
CCOC(=O)CNC(=O)CSc1nnc(-c2ccccc2)n1Cc1ccco1	n	u	13µM	n	n
CC1=NN(c2ccccc2)C(=O)/C1=C\N1CC(C)OC(C)C1 (configuration not stated)	u	79µM	n	n	n
CC/C=C\CCOC(C)=O	x	x	x	x	n
CCS(=O)(=O)N1CCc2cc(C(=O)Nc3c(C)cc(C)cc3C)ccc21	x	x	x	x	n
